In publication PMC7862700, “An all-to-all approach to the identification of sequence-specific readers for epigenetic DNA modifications on cytosine”:

Tests used:
Assay in all cases: DAPPL (digital affinity profiling via proximity ligation, sequencing); 10 mM Tris-HCl pH 7.5, 50 mM NaCl, 1 mM DTT, 4% glycerol, room temperature, 30 min; GST-TFs on glutathione beads, 16-mer random dsDNA library, 0.1% formaldehyde crosslink after washing; high values mean tight binding
Details in all cases: protein: recombinant; tags: N-terminal GST; dsDNA, one strand shown
[1] = target: T1, FLI1 (Homo sapiens, UniProt Q01543 1-452)
T1 sequence: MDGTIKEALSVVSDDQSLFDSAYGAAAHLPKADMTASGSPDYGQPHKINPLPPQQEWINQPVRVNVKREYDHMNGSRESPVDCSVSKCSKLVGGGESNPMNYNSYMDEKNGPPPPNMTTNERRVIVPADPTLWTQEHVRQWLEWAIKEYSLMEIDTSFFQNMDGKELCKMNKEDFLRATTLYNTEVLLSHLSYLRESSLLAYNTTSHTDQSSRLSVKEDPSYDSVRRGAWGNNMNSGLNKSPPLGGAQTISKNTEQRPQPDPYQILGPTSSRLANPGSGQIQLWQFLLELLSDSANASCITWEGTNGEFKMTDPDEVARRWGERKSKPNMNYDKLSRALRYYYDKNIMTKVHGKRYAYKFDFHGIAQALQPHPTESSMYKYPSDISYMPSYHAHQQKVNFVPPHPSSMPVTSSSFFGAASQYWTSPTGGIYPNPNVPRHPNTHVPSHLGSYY
Outline: (§1)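 Binding signal is defined as a hexamer's read frequency for one factor over its frequency for the tag-only sample. To obtain reads, GST-fused human transcription factors were expressed in yeast, captured on glutathione beads, barcoded with DNA and pooled with that sample. Pools met 200 nmole of a 16-mer random double-stranded DNA library in Tris/NaCl/DTT/glycerol buffer for 30 min at room temperature before washing, 0.1% formaldehyde crosslinking, proximity ligation (BsaI/T4 ligase, 1 h, 37 °C), PCR and Illumina NextSeq500 sequencing.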

[2] = target: T2, GABPA (Homo sapiens, UniProt Q06546 1-454)
T2 sequence: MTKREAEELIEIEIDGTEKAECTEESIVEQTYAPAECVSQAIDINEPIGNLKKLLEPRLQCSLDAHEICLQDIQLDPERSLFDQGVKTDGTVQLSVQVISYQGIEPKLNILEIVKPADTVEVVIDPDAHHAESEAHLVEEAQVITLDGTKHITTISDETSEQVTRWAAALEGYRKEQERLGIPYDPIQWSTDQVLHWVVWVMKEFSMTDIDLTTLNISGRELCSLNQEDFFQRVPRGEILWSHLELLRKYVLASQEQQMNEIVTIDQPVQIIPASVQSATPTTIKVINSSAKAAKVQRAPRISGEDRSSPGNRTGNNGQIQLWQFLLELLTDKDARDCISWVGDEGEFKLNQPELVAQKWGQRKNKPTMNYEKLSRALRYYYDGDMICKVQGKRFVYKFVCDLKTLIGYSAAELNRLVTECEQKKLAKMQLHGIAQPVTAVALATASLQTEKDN
Outline: as §1

[3] = target: T3, ERG (Homo sapiens, UniProt P11308 1-479)
T3 sequence: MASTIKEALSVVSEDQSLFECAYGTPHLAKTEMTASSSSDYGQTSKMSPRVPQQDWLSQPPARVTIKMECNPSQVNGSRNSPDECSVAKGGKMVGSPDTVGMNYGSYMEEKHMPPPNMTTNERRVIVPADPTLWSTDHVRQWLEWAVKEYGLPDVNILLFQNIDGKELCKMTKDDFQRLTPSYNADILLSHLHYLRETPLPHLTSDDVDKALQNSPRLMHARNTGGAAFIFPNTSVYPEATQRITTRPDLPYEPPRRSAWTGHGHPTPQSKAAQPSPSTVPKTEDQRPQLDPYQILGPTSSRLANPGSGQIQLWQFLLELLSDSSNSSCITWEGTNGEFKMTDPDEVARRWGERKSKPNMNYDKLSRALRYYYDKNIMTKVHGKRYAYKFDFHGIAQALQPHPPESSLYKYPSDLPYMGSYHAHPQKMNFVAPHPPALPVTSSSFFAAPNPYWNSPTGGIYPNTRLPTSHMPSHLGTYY
Outline: as §1

[4] = target: ELF1 (Homo sapiens, UniProt P32519 1-619)
Outline: as §1

[5] = target: SPI1 (Homo sapiens, UniProt P17947 1-270)
Outline: as §1

[6] = target: SPIB (Homo sapiens, UniProt Q01892 1-262)
Outline: as §1

[7] = target: ELF4 (Homo sapiens, UniProt Q99607 1-663)
Outline: as §1

[8] = target: T4, ELK4 (Homo sapiens, UniProt P28324-2 1-405)
T4 sequence: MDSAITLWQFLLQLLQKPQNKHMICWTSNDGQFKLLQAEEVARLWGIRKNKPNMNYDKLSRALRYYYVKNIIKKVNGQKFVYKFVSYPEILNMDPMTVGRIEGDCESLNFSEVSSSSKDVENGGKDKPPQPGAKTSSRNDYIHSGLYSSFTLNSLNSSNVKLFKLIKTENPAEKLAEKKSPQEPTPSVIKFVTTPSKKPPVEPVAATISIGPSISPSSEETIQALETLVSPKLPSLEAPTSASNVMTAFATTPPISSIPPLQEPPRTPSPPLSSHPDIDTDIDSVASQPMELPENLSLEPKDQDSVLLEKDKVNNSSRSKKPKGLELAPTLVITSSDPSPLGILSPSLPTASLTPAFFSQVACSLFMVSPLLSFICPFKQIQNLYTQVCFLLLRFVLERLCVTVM
Outline: as §1

[9] = target: T5, ETV2 (Homo sapiens, UniProt O00321 1-342)
T5 sequence: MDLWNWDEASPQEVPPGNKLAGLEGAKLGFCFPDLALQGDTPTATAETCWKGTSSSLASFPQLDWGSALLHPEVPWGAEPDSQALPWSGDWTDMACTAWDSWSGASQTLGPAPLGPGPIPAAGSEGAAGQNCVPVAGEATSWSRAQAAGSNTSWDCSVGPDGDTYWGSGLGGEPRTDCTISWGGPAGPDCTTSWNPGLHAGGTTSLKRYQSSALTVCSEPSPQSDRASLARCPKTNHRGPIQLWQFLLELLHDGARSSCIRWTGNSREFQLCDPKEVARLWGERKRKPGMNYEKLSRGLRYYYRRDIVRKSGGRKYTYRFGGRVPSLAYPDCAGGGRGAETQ
Outline: as §1

[10] = target: T6, ELF3 (Homo sapiens, UniProt P78545 1-371)
T6 sequence: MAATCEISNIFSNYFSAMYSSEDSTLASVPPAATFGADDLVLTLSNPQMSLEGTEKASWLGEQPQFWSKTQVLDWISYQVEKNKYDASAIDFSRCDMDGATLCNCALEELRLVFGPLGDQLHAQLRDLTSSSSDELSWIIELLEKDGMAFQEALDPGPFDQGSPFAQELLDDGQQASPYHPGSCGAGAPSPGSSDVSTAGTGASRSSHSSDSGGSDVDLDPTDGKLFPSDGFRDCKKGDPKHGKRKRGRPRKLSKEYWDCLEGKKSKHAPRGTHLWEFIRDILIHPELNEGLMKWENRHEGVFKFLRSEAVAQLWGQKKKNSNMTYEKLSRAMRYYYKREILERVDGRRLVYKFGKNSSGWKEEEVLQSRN
Outline: as §1

[11] = target: ETV1 (Homo sapiens, UniProt P50549 1-477)
Outline: as §1

[12] = target: T7, ERF (Homo sapiens, UniProt P50548 1-548)
T7 sequence: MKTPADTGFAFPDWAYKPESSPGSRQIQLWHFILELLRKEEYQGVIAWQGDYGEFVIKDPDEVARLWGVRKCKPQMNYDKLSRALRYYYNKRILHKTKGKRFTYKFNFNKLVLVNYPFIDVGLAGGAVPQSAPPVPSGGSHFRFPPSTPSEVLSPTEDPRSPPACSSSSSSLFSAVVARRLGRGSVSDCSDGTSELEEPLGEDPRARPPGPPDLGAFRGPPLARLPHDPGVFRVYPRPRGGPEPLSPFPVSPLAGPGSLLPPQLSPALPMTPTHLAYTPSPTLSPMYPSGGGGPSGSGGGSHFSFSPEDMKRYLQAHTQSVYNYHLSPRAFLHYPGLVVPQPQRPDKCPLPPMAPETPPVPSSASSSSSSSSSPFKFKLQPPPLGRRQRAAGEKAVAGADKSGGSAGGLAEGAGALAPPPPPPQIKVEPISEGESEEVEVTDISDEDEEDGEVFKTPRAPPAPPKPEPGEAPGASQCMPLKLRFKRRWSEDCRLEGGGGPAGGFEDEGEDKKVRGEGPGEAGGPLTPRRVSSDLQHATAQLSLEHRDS
Outline: as §1

[13] = target: T8, ETV3L (Homo sapiens, UniProt Q6ZN32 1-361)
T8 sequence: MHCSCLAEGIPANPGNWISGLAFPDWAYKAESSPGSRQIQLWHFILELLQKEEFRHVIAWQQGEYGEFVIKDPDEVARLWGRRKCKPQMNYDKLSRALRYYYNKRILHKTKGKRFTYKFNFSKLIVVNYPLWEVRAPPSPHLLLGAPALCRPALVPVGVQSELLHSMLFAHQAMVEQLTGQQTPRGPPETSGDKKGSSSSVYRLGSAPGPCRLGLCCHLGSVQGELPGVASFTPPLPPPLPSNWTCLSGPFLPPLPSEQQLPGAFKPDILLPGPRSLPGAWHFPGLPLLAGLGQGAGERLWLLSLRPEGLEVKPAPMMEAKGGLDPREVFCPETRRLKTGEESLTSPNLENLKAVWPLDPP
Outline: as §1

[14] = target: T9, ETS2 (Homo sapiens, UniProt P15036 1-469)
T9 sequence: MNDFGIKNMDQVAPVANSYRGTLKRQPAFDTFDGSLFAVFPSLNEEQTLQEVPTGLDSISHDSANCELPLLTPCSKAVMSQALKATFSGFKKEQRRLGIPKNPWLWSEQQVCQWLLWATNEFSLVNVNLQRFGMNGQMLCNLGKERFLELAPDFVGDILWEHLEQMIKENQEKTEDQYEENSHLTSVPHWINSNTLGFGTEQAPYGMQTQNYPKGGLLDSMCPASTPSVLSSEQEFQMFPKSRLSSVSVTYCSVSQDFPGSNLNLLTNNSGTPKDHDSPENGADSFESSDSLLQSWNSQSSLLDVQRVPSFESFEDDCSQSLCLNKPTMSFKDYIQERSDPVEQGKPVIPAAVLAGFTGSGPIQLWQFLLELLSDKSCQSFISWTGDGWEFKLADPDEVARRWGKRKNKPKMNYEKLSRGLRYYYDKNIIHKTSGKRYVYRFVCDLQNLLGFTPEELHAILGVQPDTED
Outline: as §1

[15] = target: T10, ELF5 (Homo sapiens, UniProt Q9UKW6-2 1-255)
T10 sequence: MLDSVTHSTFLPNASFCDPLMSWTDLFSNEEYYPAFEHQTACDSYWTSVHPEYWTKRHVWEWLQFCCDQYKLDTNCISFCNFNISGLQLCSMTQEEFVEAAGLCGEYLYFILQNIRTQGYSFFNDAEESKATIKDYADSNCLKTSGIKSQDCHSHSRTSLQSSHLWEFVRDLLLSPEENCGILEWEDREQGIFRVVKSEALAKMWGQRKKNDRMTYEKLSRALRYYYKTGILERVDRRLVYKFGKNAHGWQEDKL
Outline: as §1

[16] = target: T11, ETV3 (Homo sapiens, UniProt P41162-2 1-143)
T11 sequence: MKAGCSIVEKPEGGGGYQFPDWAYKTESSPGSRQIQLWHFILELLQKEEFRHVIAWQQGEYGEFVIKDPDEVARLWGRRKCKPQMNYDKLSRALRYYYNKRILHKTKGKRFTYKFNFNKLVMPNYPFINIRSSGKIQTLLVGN
Outline: as §1

[17] = target: ETV6 (Homo sapiens, UniProt P41212 1-452)
Outline: as §1

Sequence of ETV1 (P50549 whole entry): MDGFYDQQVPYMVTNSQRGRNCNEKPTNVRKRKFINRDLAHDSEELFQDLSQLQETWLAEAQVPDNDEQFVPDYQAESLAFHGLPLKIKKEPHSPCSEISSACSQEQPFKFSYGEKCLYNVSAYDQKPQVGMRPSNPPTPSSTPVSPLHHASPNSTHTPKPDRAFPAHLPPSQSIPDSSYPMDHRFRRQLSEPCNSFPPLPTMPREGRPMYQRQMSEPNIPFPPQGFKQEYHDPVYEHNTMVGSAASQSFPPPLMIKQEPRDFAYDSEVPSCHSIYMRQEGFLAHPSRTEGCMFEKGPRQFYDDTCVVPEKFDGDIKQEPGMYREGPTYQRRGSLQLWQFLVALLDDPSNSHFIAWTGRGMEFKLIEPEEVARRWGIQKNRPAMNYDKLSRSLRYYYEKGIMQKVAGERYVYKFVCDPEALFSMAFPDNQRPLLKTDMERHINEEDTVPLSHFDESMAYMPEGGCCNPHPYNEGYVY
Sequence of ELF1 (P32519 whole entry): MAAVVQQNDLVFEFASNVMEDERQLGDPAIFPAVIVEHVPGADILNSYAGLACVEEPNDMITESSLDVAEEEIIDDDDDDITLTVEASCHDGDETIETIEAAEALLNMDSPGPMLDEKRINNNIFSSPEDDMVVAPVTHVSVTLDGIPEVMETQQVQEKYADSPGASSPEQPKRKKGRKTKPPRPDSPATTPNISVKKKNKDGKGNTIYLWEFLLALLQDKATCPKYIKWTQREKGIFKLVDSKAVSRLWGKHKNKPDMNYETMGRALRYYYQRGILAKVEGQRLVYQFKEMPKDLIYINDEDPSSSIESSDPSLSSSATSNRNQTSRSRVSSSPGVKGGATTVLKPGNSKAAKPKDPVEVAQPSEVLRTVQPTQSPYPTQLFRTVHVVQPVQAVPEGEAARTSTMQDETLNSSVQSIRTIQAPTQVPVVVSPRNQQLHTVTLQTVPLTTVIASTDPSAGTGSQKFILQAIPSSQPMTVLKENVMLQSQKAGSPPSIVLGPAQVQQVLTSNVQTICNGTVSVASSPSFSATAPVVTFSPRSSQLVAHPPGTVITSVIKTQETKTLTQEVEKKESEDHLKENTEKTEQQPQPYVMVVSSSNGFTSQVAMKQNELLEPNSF
Sequence of ELF4 (Q99607 whole entry): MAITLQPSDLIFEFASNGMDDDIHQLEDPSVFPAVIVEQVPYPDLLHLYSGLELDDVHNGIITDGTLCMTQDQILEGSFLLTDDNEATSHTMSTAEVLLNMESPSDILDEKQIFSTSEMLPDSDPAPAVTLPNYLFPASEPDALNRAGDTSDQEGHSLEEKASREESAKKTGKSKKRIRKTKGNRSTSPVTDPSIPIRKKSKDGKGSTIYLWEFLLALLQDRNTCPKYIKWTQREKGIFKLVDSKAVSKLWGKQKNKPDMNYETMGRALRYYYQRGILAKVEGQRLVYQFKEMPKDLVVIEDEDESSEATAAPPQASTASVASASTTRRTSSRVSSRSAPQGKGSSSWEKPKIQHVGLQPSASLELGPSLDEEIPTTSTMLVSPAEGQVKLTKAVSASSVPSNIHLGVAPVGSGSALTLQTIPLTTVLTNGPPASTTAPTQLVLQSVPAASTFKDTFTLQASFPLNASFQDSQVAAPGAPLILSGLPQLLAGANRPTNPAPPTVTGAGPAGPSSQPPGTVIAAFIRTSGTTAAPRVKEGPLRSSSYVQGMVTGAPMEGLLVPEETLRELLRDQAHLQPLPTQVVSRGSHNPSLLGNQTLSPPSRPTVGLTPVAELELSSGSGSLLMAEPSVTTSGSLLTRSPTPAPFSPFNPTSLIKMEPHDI
Sequence of ETV6 (P41212 whole entry): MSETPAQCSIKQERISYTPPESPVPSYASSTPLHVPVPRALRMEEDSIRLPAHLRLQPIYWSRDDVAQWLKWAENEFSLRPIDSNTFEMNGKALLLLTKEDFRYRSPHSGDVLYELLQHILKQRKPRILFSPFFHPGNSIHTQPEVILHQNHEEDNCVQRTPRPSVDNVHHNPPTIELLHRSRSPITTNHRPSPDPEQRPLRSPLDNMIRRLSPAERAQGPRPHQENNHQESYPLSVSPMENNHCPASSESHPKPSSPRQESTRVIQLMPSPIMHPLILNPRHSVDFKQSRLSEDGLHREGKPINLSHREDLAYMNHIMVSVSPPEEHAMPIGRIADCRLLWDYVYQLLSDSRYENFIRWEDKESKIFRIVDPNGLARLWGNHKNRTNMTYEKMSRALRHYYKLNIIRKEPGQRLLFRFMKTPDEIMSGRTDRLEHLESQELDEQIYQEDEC
Sequence of SPIB (Q01892 whole entry): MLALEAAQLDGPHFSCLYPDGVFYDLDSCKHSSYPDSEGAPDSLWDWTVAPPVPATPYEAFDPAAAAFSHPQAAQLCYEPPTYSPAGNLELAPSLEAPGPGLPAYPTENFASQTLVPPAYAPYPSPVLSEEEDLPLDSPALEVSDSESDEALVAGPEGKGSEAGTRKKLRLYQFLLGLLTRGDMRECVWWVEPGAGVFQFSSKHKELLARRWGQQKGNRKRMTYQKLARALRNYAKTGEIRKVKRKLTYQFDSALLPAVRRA

TGTCAA
binding signal [1]: 1.02 fold enrichment (6-mer frequency, TF over GST control) | binding signal [2]: 1.01 fold enrichment (6-mer frequency, TF over GST control) | binding signal [3]: 1.05 fold enrichment (6-mer frequency, TF over GST control) | binding signal [4]: 1.05 fold enrichment (6-mer frequency, TF over GST control) | binding signal [5]: 1 fold enrichment (6-mer frequency, TF over GST control) | binding signal [6]: 1.02 fold enrichment (6-mer frequency, TF over GST control) | binding signal [7]: 1.08 fold enrichment (6-mer frequency, TF over GST control) | binding signal [8]: 1.11 fold enrichment (6-mer frequency, TF over GST control) | binding signal [9]: 1 fold enrichment (6-mer frequency, TF over GST control) | binding signal [10]: 1.15 fold enrichment (6-mer frequency, TF over GST control) | binding signal [11]: 1.06 fold enrichment (6-mer frequency, TF over GST control) | binding signal [12]: 1.07 fold enrichment (6-mer frequency, TF over GST control) | binding signal [13]: 1.07 fold enrichment (6-mer frequency, TF over GST control) | binding signal [14]: 1.03 fold enrichment (6-mer frequency, TF over GST control) | binding signal [15]: 1.01 fold enrichment (6-mer frequency, TF over GST control) | binding signal [16]: 1.08 fold enrichment (6-mer frequency, TF over GST control) | binding signal [17]: 1.04 fold enrichment (6-mer frequency, TF over GST control)
